Rows were chosen to be rich in hits. Some 2.2% of all compounds tested hit in one or more screens of this group.
LGR2 inh – inhibitors of bursicon-induced LGR2 CRE-luciferase signal, primary screen, cell-based, HEK293, CRE-luciferase reporter, bursicon stimulation; Drosophila bursicon receptor LGR2 (rickets); bursicon-stimulated, 4 h; inhibition, % at 9.99 µM; 0.35% of 380,000 active;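 active = drop in luminescence signal, shown as inhibition above about 50% in the replicate tests, limit read from the data, passing the limit was not always enough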;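 note: agonist challenge used bursicon conditioned medium at about half maximal strength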
HSP90 inh – HSP90 inhibitors, primary screen, cell lysate, luminescence; Heat shock protein HSP 90 (rabbit reticulocyte lysate; luciferase refolding); Rabbit reticulocyte lysate, luciferase refolding luminescence, 3 h; inhibition, % at 5.6 µM; 0.91% of 290,000 active;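 active = inhibition above the screen-wide mean plus 3 SD, computed separately per campaign, cut at about 16% in these data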;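 note: 0% = DMSO wells and 100% = 60 µM geldanamycin wells; inhibitors lower the luminescence because luciferase stays unfolded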
TROY signal inh – inhibitors of TROY-driven NF-kB signaling, primary screen, Q293 LMP1-TROYcd cells, NF-kB luciferase, uHTS; Q293 LMP1-TROYcd NF-kB luciferase reporter, 4 h; inhibition, % at 10 µM; 0.98% of 360,000 active; AID 1347056, 2019;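 active = compounds whose plate-normalised and pattern-corrected inhibition of the luciferase reporter signal at the single screening dose is 50% or more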
TWEAK-Fn14 inh – inhibitors of TWEAK-Fn14 signaling, primary screen, luciferase reporter cells, uHTS; TWEAK-stimulated Fn14 reporter cells, luciferase luminescence, 8 h; inhibition, % at 10 µM; 2% of 360,000 active; AID 1159606, 2016; in the data active = inhibition above about 50%
HSP90 confirm – HSP90 inhibitors, confirmation, cell lysate, luminescence | rabbit reticulocyte lysate, luciferase refolding luminescence, 3 h | inhibition, % at 5.9 µM | 64% of 2,300 active | shares compounds with HSP90 inh; in the data active = inhibition above about 18%;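 note: 0% = vehicle wells and 100% = reference inhibitor wells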
luciferase ctr – firefly luciferase inhibitors, HSP90 counter-screen, confirmation, artefact control for HSP90 inhibitor project, biochemical, luminescence, triplicate. 48% of 2,300 active. AID 1847, 2009. shares compounds with HSP90 inh. purified native firefly luciferase. inhibition, % at 5.9 µM;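 active = inhibition above the mean inhibition of all tested sample wells plus 3 SD, cut at about 10% in these data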;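 note: 0% = DMSO with luciferase and 100% = wells lacking luciferase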
Target sequence (P08659 whole entry, looked up): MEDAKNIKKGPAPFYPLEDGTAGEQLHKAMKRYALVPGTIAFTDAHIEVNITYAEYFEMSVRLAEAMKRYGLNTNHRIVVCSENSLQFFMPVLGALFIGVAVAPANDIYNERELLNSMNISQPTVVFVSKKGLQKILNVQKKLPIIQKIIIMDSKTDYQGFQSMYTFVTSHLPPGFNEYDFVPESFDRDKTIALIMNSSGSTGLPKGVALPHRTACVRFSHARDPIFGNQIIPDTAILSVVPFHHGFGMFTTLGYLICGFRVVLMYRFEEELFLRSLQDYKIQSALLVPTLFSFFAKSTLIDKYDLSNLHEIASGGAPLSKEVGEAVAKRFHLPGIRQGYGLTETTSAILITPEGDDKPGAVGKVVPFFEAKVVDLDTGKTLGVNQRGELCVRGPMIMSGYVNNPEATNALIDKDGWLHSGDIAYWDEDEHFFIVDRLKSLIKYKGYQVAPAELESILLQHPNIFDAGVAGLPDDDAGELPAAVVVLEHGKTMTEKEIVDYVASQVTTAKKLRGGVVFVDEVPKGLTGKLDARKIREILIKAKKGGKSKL
Numbers without * were called inactive; nt = not tested or not shown.

SMILES	LGR2 inh	HSP90 inh	TROY signal inh	TWEAK-Fn14 inh	HSP90 confirm	luciferase ctr
COc1ccc(-c2cc(C(=O)N3CCOCC3)no2)cc1	53.4*	37.0*	41.1	65.3*	50.0*	32.3*
CCOc1cccc2cc(-c3csc(NC(=O)CCC(=O)NCCCN4CCC(C)CC4)n3)c(=O)oc12	nt	-2.6	nt	nt	nt	nt
O=C(Nc1nccs1)c1cn2ccccc2n1	14.1	32.5*	6.5	33.6	54.1*	42.7*
CCCNC(=O)Nc1ccc2c(c1)C(=O)N(C)[C@@H]1CC[C@H](CC(=O)NCC3CCCCC3)O[C@H]1CO2	-0.5	nt	nt	nt	nt	nt
CCN(C[C@H]1[C@H](c2ccccc2)[C@@H](CO)N1C(C)=O)C(=O)NC(C)C	-4.8	nt	nt	nt	nt	nt
O=C(CNC(=O)c1ccc(Cl)cc1)OCC(=O)N1CCCC1	11.7	18.7*	13.3	-6.4	-4.2	-7.5
CNC(=O)C[C@H]1CC[C@@H]2[C@H](COC[C@H](O)CN2Cc2ccc(Cl)c(Cl)c2)O1	10.0	nt	nt	nt	nt	nt
COc1cc(/C=C2/SC(=S)N(Cc3ccccc3)C2=O)ccc1OCC(=O)O	1.7	2.2	-11.9	-39.4	nt	nt
CC(=O)N1CC[C@@H]2[C@H]1c1cc(-c3ccccc3)ccc1N(C)[C@H]2CO	5.3	nt	nt	nt	nt	nt
COC(=O)c1ccc(N/C=C/C(=O)c2ccccc2)cc1	-37.1	20.7*	-20.6	50.6*	51.8*	3.4
Cc1ccc(NC2=Nc3ccccc3CS2)cc1	nt	26.4*	31.9	73.7*	48.1*	42.7*
CC(=O)c1ccccc1OCCCN1CCCCC1	nt	28.2*	31.1	4.2	14.3	-0.9
CC(=O)c1cc(-c2ccccc2)n(CCC(=O)NC2CCCCC2)c1C	-15.9	27.0*	22.5	-0.4	1.4	-4.0
CCCNC(=O)Nc1ccc2c(c1)C(=O)N(C)C[C@@H](OC)[C@@H](C)CN(C(=O)C1CCOCC1)[C@@H](C)CO2	19.6	nt	nt	nt	nt	nt
O=C1CN(S(=O)(=O)Cc2ccccc2)C[C@H]2[C@@H](c3ccc(C#Cc4ccccc4)cc3)[C@H](CO)N12	-11.4	nt	nt	nt	nt	nt
C(=N\Nc1ccc2ccccc2n1)/c1ccc2c(c1)OCCO2	87.6*	67.7*	87.6*	101.2*	92.9*	91.5*
COc1cccc(/C=N/NC(=O)CSc2nnc(C)n2-c2ccccc2)c1O	nt	1.7	-41.6	-16.9	nt	nt
O=C(Nc1nc2ccccc2[nH]1)c1cccc(F)c1	-24.3	26.2*	11.3	36.3	29.8*	11.8*
C=CCn1c(C)cc(C(=O)CN2NS(=O)(=O)c3ccccc3C2=O)c1C	-95.2	34.7*	68.8*	40.5	35.5*	12.3*
C/C(=C\c1ccc(Cl)cc1)C(=O)c1c(C)cc(C)[nH]c1=O	27.5	7.2	32.3	31.3	nt	nt
Cc1cc(C)c2c(N)c(C(=O)Nc3nccs3)sc2n1	nt	29.6*	-11.1	65.9*	62.0*	50.6*
CCCc1ccc(-c2cc(C(=O)N3CCN(c4ccccn4)CC3)c3ccccc3n2)cc1	36.9	37.9*	48.0	32.2	43.0*	12.3*
Cc1cnc(NC(=O)COc2ccccc2Cl)s1	91.2*	58.2*	59.2*	96.0*	79.1*	77.5*
COc1cc(SC#N)ccc1N=Cc1c(C)[nH]n(-c2ccc(C)cc2C)c1=O	nt	8.0	10.0	-1.7	nt	nt
CC(C)CC#Cc1ccc2c(c1)O[C@H](CN(C)Cc1cccc(F)c1)[C@@H](C)CN([C@@H](C)CO)S2(=O)=O	10.3	nt	nt	nt	nt	nt
C[C@@H]1CN([C@@H](C)CO)C(=O)Cc2cc(NC(=O)Nc3ccc(C(F)(F)F)cc3)ccc2O[C@H]1CN(C)CC1CC1	-15.9	nt	nt	nt	nt	nt
Cc1cc(NC(=O)c2ccc3c(c2)OCCO3)no1	nt	27.3*	39.6	77.3*	57.5*	49.0*
O=C(O)c1cc(N/N=C/C=C/c2ccccc2)ccc1Cl	-129.1	27.2*	-44.8	-17.0	36.7*	-7.6
O=C(NCC[C@@H]1CC[C@@H](NS(=O)(=O)c2ccc(Oc3ccccc3)cc2)[C@@H](CO)O1)C1CC1	-15.3	nt	nt	nt	nt	nt

Source: PubChem BioAssay
